Shown are actives, neighbours in structure and some others; about 12% of the full set was active somewhere.
G9a block = blocks human histone lysine methyltransferase G9a; G9a H3K9 monomethylation, AlphaScreen, 2 h; Potency, µM (series often up to 102 µM), for the others: at the top dose activity, negative = inhibition, actives largely listed as inhibitors; hit rate 8.8% among 350,000; further: on the % scale 0 is the no-effect control and ±100 the full control effect; nearly all actives have a fitted effect of over 75% in size
Target sequence (Q96KQ7 913-1193 limits assumed): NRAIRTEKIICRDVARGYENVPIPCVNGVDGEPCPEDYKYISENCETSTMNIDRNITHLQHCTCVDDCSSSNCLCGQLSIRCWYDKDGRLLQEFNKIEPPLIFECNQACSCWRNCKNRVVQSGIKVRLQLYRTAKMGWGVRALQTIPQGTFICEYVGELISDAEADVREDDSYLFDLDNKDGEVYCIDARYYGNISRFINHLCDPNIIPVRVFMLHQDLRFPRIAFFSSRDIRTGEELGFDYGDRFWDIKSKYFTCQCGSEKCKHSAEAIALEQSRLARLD
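Signal arises when biotinylated H3K9 peptide, once monomethylated, bridges streptavidin donor and antibody-captured acceptor beads. Enzyme at 20 nM was preincubated 15 min with test compounds; peptide 500 nM and SAM 20 uM then reacted for 2 h.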
JMJD2A Tudor = inhibitors of human JMJD2A Tudor domain; hit rate 4.4% among 390,000; AlphaScreen JMJD2A-Tudor / H3K4me3 peptide binding; AID 504339; Potency, µM (doses to about 114 µM), without a hit: at the highest dose activity change, negative = inhibition, most hits filed as inhibitors; further: on the % scale 0 is the no-effect control and ±100 the full control effect; nearly all actives have a fitted effect of over 50% in size
Sfp inh = Sfp phosphopantetheinyl transferase inhibition | Potency, µM, inactives show largest response in the series, negative = inhibition, usual class: inhibitors | Q9F4F7 | Biochemical Sfp PPTase activity, qHTS | hit rate 3.5% among 310,000;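 further: the enzyme is Sfp with the accession as filed and its product quenches rhodamine fluorescence; 0% = enzyme reaction without inhibitor and -100% = no enzyme wells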
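Sfp 15 nM + cpd, 15 min RT; start w/ rhodamine-CoA 5 uM, BHQ-2-YbbR 12.5 uM (final); 50 mM Hepes pH 7.6, 10 mM MgCl2, 0.01% NP-40, 0.01% BSA; read 525/598 nm at 0 and 30 min.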
BAZ2B inh = BAZ2B (human) inhibition; Q9UIF8; AlphaScreen BAZ2B-H3K14Ac peptide displacement; Potency, µM (titrated, usually from 114 µM), inactives show at the top dose activity change, negative = inhibition, actives largely listed as inhibitors; hit rate 4.4% among 360,000; AID 504333; further: on the % scale 0 is the no-effect control and ±100 the full control effect; nearly all actives have a fitted effect of over 60% in size
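In this displacement format the biotinylated H3(5-23) peptide acetylated at Lys14 serves as ligand at 50 nM, with BAZ2B at 50 nM in PBS pH 7.4 containing 0.01% Tween-20. Donor and acceptor beads are 10 ug/mL final.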
PLK1 PBD inh = blocks phosphopeptide binding to human PLK1 polo-box domain. P53350. Plk1 PBD binding of FITC phosphopeptide, fluorescence polarization. Potency, µM, inactives show max response, negative = inhibition, usual class: inhibitors. hit rate 2.8% among 360,000; further: series mostly up to about 57 µM; on the % scale 0 is the no-effect control and ±100 the full control effect; nearly all actives have a fitted effect of over 65% in size
HP1b chromo inh = inhibitors of HP1-beta chromodomain binding to methylated histone tails. P83916. Potency, µM (titrated, usually from 114 µM), for inactives: at the top dose activity change, negative = inhibition, usual class: inhibitors. hit rate 0.56% among 390,000. AlphaScreen HP1-beta / biotin-H3K9me3 peptide binding; further: nearly all actives have a fitted effect of over 70% in size
Target sequence (P83916 whole entry, looked up): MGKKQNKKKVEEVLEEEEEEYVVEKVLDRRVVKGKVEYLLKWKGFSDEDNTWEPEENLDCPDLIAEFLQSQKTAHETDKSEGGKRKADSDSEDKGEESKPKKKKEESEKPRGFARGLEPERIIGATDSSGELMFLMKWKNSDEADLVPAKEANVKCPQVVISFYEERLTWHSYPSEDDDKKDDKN
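HP1-beta protein (50 nM final) preincubated 30 min at room temperature with biotinylated H3(1-18)K9me3 peptide (50 nM) in PBS pH 7.4, 0.01% Tween-20, then compound added for 30 min. AlphaScreen streptavidin donor/nickel chelate acceptor beads (10 ug/mL final), 30 min dark, luminescence read.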
The depositor's hits bear a star; ! = a repeat was not active; [ ] = remark or other dose. The call rests on the fitted dose curve; in most records, active means well fitted curve in the direction sought with a large enough effect; inconclusive means small, poorly fitted or top-dose-only effect, or another doubt; inactive means no such curve, though single readings can be large; an effect the other way counts as inactive or inconclusive. Potency means the concentration at half of the fitted maximal effect.

What do the screens show for `O=C(Nc1ccnn1C1CCN(CCCc2ccccc2)CC1)c1ccccc1Cl`?
JMJD2A Tudor: -18%; Sfp inh: 0%; BAZ2B inh: -4%; PLK1 PBD inh: -13%; HP1b chromo inh: 9%

How did COc1ccc(Cl)cc1S(=O)(=O)Nc1ncn[nH]1 do in these assays?
G9a block: 79µM*; JMJD2A Tudor: -11%; Sfp inh: -7%; BAZ2B inh: 1%; PLK1 PBD inh: inconclusive; HP1b chromo inh: 50%

How did COC(=O)C1CCN(C(=O)Cc2c(OC)ccc3cc(Br)ccc23)CC1 do in these assays?
G9a block: -32%; JMJD2A Tudor: -19%; Sfp inh: 56µM*; BAZ2B inh: inconclusive; PLK1 PBD inh: -11%; HP1b chromo inh: 31%

What do the screens show for `CN(CC(=O)Nc1cccnc1)S(=O)(=O)c1ccc(Br)cc1`?
JMJD2A Tudor: -2%; Sfp inh: -11%; BAZ2B inh: 0%; PLK1 PBD inh: -6%; HP1b chromo inh: 32%

What do the screens show for `O=C(CSc1nc2ccccc2nc1Cc1ccc(Cl)cc1)N1CCN(c2ccccc2F)CC1`?
G9a block: -1%[59 µM]; JMJD2A Tudor: -4%; BAZ2B inh: 6%; HP1b chromo inh: 31%[57 µM]

What do the screens show for `O=C(CNS(=O)(=O)c1ccccc1)NCC(=O)N1CCCCC1`?
JMJD2A Tudor: 7%; Sfp inh: 2%; BAZ2B inh: -6%; PLK1 PBD inh: -4%; HP1b chromo inh: 23%

Results for N#C[C@@H]1[C@@H]2C(=O)N(c3ccc4c(c3)OCCO4)C(=O)[C@@H]2C2c3ccccc3C=CN21 (stereo not given in full) ?
G9a block: 7.9µM*; Sfp inh: -5%; BAZ2B inh: -27%

What do the screens show for `O=C(CCS(=O)(=O)c1cccc2nonc12)Nc1ccc(Br)cc1`?
G9a block: 8%; JMJD2A Tudor: 79µM*!; Sfp inh: 12%; BAZ2B inh: -1%; PLK1 PBD inh: inconclusive; HP1b chromo inh: 5%

What do the screens show for `COc1ccc(C2Nc3cccc4cccc(c34)N2)cc1Br`?
G9a block: 35µM*; JMJD2A Tudor: 40µM*; Sfp inh: -16%; BAZ2B inh: 45µM*; PLK1 PBD inh: -26%; HP1b chromo inh: inconclusive

What do the screens show for `O=[N+]([O-])c1ccccc1N=NNc1ccccc1`?
JMJD2A Tudor: 20µM*; PLK1 PBD inh: -8%; HP1b chromo inh: inconclusive

How did CCN(CC)C(=O)C1CCN(Cc2ccc(OCc3ccccc3)cc2)CC1 do in these assays?
G9a block: 10µM*; JMJD2A Tudor: 22µM*; Sfp inh: -7%; BAZ2B inh: inconclusive; PLK1 PBD inh: -2%; HP1b chromo inh: inconclusive

How did O=C(NCc1ccccc1)c1nc(-c2ccc(Cl)cc2)n2c1CCCCC2 do in these assays?
G9a block: 14µM*; JMJD2A Tudor: 22µM*; BAZ2B inh: 13µM*; HP1b chromo inh: -5%

How did COCCNC(=O)C(c1ccc(C)o1)N(CCOC)C(=O)Cn1nnc2ccccc21 (stereo not given) do in these assays?
G9a block: -6%; JMJD2A Tudor: -12%; Sfp inh: 14%; BAZ2B inh: -19%; PLK1 PBD inh: 27µM*; HP1b chromo inh: -10%

What do the screens show for `O=C1CCCC(O)=C1N=Nc1ccc2c(c1)OCO2`?
G9a block: 19%[59 µM]; JMJD2A Tudor: inconclusive; Sfp inh: 7%; BAZ2B inh: inconclusive; PLK1 PBD inh: -5%; HP1b chromo inh: -30%

Compound activity deposited in PubChem BioAssay by National Center for Advancing Translational Sciences (NCATS).
